# Results filed as inconclusive are left out. Calls of active or inactive are those of the source. How the source made its calls, unless noted: active means hit-call score of the fitted dose curve at least 0.9, where 1 is the maximum; inconclusive means response in the unintended direction; inactive means score below 0.9.
# How the values were obtained:
# [1] = target: PGR (gene 5241) (UniProt P06401); assay: TOX21_PR_BLA_Followup_Antagonist_ratio: Tox21 HEK293 Progesterone Receptor (PR) Antagonism Beta-lactamase Follow-Up Assay, Ratio (AID 2283934);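 further: PR-UAS-bla HEK293T cells stimulated with 1 nM R5020 agonist for 16 hr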
# Chain of PGR (gene 5241) (P06401 whole entry, looked up): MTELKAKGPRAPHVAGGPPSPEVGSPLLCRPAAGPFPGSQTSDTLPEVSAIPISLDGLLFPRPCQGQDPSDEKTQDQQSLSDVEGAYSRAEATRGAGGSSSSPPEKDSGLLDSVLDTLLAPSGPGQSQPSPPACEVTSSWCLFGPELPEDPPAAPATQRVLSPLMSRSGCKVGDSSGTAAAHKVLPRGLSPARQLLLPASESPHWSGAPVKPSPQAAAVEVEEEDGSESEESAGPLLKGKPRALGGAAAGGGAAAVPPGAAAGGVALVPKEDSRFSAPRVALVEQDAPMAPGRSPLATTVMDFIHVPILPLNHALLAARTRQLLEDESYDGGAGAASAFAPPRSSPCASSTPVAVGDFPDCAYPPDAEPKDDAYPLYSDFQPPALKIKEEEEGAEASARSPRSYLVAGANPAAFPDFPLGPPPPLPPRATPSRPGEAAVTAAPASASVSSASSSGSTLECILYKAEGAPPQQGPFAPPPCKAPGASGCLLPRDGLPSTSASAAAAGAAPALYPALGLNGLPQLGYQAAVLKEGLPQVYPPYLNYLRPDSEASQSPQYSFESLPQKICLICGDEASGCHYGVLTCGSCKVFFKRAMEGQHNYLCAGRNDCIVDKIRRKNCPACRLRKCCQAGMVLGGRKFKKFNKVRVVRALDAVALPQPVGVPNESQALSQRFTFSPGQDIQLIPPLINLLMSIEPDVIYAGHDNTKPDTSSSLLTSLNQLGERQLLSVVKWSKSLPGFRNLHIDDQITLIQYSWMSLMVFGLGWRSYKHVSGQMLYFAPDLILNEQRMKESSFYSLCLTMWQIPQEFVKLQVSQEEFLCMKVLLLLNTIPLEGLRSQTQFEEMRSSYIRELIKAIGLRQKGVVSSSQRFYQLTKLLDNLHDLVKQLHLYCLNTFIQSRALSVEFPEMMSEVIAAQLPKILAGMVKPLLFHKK
# Procedure, shortened: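 Cells are plated, rested 6 hr, then dosed with test compound in DMSO and challenged with 1 nM promegestone. After 16 hr incubation, substrate loading for 2 h at room temperature precedes fluorescence reading; viability is measured in the same wells.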
# [2] = TOX21_PR_BLA_Followup_Agonist_viability: Viability Assessment in the Tox21 HEK293 Progesterone Receptor (PR) Agonism Beta-lactamase Follow-Up Assay (AID 2283935);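 further: signal loss means lower viability so actives are cytotoxic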
# Procedure, shortened: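 Cells were plated in medium with 2% charcoal-stripped FBS and rested 6 hr. Compounds in DMSO were then added for 16 hr at 37C, followed by the FRET substrate step and CellTiter-Glo luminescence after 30 min.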
# [3] = TOX21_PR_LUC_Followup_Antagonist_viability: Viability Assessment in the Tox21 HEK293 Progesterone Receptor (PR) Antagonism Luciferase Follow-Up Assay (AID 2283940)
# Procedure, shortened: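 HEK293-PR-A-luc, 3,000 cells/well; 5 h at 37C/0% CO2; compound pin transfer; 16 h incubation; CellTiter-Glo ATP luminescence, signal loss = cytotoxicity.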
# [4] = TOX21_PR_LUC_Followup_Agonist_viability: Viability Assessment in the Tox21 HEK293 Progesterone Receptor (PR) Agonism Luciferase Follow-Up Assay (AID 2283941);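 further: loss of signal means cytotoxicity so actives lower viability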
# Procedure, shortened: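 Multiplexed viability endpoint of the PR agonist luciferase follow-up: HEK293-PR-A-luc cells treated 16 h at 37C, with viability scored as decrease in CellTiter-Glo ATP signal.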
# [5] = TOX21_TR_RXR_BLA_Agonist_Followup_viability: Viability Assessment in the Tox21 Thyroid Hormone Receptor beta Retinoid X Receptor alpha (RXRa) Agonism Beta-lactamase (BLA) Follow-Up Assay (AID 2283970)
# Procedure, shortened: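 Viability counter-screen run alongside the RXRa bla follow-up: HEK293T reporter cells were treated for 16h at 37C in stripped-serum medium, then ATP was quantified by luciferase-coupled CellTiter-Glo. Decreased signal relative to DMSO marked cytotoxicity.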
# [6] = TOX21_PR_BLA_Followup_Antagonist_viability: Viability Assessment in the Tox21 HEK293 Progesterone Receptor (PR) Antagonism Beta-lactamase Follow-Up Assay (AID 2283936);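 further: cells exposed to compound with R5020 agonist for 16 h; hits lower the luminescence signal meaning cytotoxicity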
# Procedure, shortened: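 PR-UAS-bla HEK293T cells in medium with 2% charcoal-stripped FBS were treated with compounds plus R5020 for 16 hr at 37C. After the beta-lactamase read, CellTiter-Glo was added to the same wells and luminescence read after 30 min at room temperature.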
# [7] = CCTE_Harrill_HTTr_Viability_DMEM_6hr: (Pilot) CCTE's 6-hour Cell Viability Assessment for the High-Throughput Transcriptomics (HTTr) Platform, in MCF-7 cells cultured in DMEM + 10% fetal bovine serum, Harrill Lab (AID 2283973; active means hit-call score of the fitted dose curve at least 0.9, where 1 is the maximum; inactive means score below 0.9)
# Procedure, shortened: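 Propidium iodide uptake imaged by high-content analysis after six hours of chemical treatment in an eight-concentration series. Cells: MCF-7 grown in DMEM with 10% fetal bovine serum; DMSO as baseline.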
# [8] = CCTE_Harrill_HTTr_Viability_DMEM_12hr: (Pilot) CCTE's 12-hour Cell Viability Assessment for the High-Throughput Transcriptomics (HTTr) Platform, in MCF-7 cells cultured in DMEM + 10% fetal bovine serum, Harrill Lab (AID 2283974; active means hit-call score of the fitted dose curve at least 0.9, where 1 is the maximum; inactive means score below 0.9)
# Procedure, shortened: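 Propidium iodide dye exclusion imaged by high-content microscopy after 12 h chemical exposure (eight concentrations) of MCF-7 cells grown in DMEM plus 10% FBS; values fitted in both directions relative to DMSO.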
# [9] = target: PGR (gene 5241) (UniProt P06401); assay: TOX21_PR_LUC_Followup_Antagonist: Tox21 HEK293 Progesterone Receptor (PR) Antagonism Luciferase Follow-Up Assay (AID 2283938);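 further: curve fitted upward as signal gain over DMSO baseline despite antagonist label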
# Procedure, shortened: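 HEK293-PR-A-luc cells were precultured 5 days in medium with 10% charcoal-stripped FBS, seeded 3,000/well, then exposed to compounds in DMSO for 16 h at 37C. Luciferase was read by ONE-Glo luminescence after 30 min at room temperature.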
# [10] = target: Thyroid hormone receptor alpha (Rattus norvegicus) + Thyroid hormone receptor beta (Rattus norvegicus) (UniProt P18113+P63059); assay: TOX21_TR_LUC_GH3_Antagonist_Followup: Tox21 GH3 Thyroid Hormone Receptor Antagonism Luciferase Follow-Up Assay (AID 2283942)
# Procedure, shortened: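 Loss of T3-driven (1.0 nM final) reporter activity in GH3 cells was read by ONE-Glo luminescence after 24 h incubation at 37C; 15-point compound series spanned 92 uM to 5nM final, 1,500 cells/well.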
# [11] = target: THRA (gene 7067) (UniProt P10827); assay: TOX21_TRA_COA_Antagonist_Followup_ratio: Tox21 Thyroid Hormone Receptor alpha Antagonism through Coactivator Recruitment Follow-Up Assay, Ratio (AID 2283953)
# Chain of THRA (gene 7067) (P10827 whole entry, looked up, the tested form may be a part): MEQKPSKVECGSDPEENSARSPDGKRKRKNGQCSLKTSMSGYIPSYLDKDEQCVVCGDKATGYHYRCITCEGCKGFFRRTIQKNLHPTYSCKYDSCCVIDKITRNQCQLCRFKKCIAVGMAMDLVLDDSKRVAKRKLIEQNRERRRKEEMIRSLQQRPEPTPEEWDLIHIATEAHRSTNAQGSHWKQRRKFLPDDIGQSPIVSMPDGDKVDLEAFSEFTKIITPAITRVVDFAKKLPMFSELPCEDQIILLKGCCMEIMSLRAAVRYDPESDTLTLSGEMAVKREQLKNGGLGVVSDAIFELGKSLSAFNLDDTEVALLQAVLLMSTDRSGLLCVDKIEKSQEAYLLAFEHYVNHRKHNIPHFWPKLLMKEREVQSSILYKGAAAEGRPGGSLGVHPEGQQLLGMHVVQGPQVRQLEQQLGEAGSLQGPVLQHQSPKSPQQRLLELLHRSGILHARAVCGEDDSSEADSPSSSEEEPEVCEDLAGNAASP
# Procedure, shortened: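 GST-TRα LBD 2.5 nM, BSA 0.10%, + cpd; then FITC-SRC-2 peptide 200 nM + Tb-anti-GST Ab 2 nM. TR-FRET ratio 520/495 nm. Norm: DMSO = 0%, T3 = 100%.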
# [12] = target: THRB (gene 7068) (UniProt P10828); assay: TOX21_TRB_BLA_Antagonist_Followup_ratio: Tox21 Thyroid Hormone Receptor beta Antagonism Beta-lactamase (BLA) Follow-Up Assay, Ratio (AID 2283958)
# Chain of THRB (gene 7068) (P10828 whole entry, looked up, the tested form may be a part): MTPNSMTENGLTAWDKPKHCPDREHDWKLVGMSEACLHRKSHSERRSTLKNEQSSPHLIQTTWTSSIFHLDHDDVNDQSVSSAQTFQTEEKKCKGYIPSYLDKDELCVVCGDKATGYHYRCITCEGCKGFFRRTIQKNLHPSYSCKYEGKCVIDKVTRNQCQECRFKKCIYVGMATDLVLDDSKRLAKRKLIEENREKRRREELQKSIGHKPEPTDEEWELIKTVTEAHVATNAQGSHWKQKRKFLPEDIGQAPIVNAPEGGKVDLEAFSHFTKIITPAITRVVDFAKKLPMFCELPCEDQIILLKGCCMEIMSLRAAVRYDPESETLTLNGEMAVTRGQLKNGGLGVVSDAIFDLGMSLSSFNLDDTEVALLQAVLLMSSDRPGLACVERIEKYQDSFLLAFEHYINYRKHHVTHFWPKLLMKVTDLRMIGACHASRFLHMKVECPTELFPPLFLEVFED
# Procedure, shortened: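 Cells were plated and allowed to attach for 5 h, then dosed with compounds in DMSO at 11 concentrations for 18 h at 37C. Beta-lactamase reporter activity was measured via CCF4-AM FRET as the 460:530 nm ratio.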
# [13] = TOX21_TRB_BLA_Antagonist_Followup_viability: Viability Assessment in the Tox21 Thyroid Hormone Receptor beta Antagonism Beta-lactamase (BLA) Follow-Up Assay (AID 2283961)
# Procedure, shortened: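 HEK293T cells stably expressing GAL4-DBD/human TRβ-LBD with UAS-bla reporter, 3,000 cells/well in phenol red-free DMEM, 2% charcoal-stripped FBS. Compounds at 11 concentrations in triplicate, 18 h at 37C/5% CO2; viability by CellTiter-Glo luminescence after 30 min at room temperature.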
# [14] = target: THRB (gene 7068) (UniProt P10828); assay: TOX21_TRB_COA_Antagonist_Followup_ratio: Tox21 Thyroid Hormone Receptor beta Antagonism through Coactivator Recruitment Follow-Up Assay, Ratio (AID 2283967)
# Procedure, shortened: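 Coactivator recruitment to the GST-tagged TRb ligand-binding domain (5.0 nM) was read as the 520/495 nm TR-FRET ratio, using 200 nM fluorescein SRC-2 peptide and 2 nM terbium anti-GST. Scaled between DMSO and T3 wells; loss of signal fitted.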
# [15] = target: Retinoic acid receptor RXR-alpha (Homo sapiens) (UniProt P19793); assay: TOX21_TR_RXR_BLA_Antagonist_Followup_ratio: Tox21 Thyroid Hormone Receptor beta Retinoid X Receptor alpha (RXRa) Antagonism Beta-lactamase (BLA) Follow-Up Assay, Ratio (AID 2283972)
# Chain of Retinoic acid receptor RXR-alpha (Homo sapiens) (P19793 whole entry, looked up): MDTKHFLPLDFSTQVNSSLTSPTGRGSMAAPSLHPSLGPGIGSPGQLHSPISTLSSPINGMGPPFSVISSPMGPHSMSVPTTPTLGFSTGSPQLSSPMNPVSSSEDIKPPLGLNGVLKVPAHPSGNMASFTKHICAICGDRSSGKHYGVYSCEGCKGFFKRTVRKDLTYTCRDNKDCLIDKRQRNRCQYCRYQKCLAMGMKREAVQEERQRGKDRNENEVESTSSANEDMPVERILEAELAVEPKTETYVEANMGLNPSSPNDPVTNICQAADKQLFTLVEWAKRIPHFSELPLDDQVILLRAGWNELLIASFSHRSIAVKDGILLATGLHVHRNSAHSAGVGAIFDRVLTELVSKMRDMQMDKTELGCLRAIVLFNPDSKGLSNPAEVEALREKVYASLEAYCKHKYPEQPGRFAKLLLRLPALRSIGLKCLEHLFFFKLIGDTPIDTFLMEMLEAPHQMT
# Procedure, shortened: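 RXRa-UAS-bla HEK293T cells in phenol red-free DMEM with 2% charcoal-stripped FBS; compounds at 11 concentrations in triplicate, 16 h at 37C. LiveBLAzer FRET-B/CCF4-AM substrate 2 h at room temperature; read as 460:530 nm ratio versus DMSO.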
# [16] = target: THRA (gene 7067) (UniProt P10827); assay: TOX21_TRA_COA_Agonist_Followup_ratio: Tox21 Thyroid Hormone Receptor alpha Agonism through Coactivator Recruitment Follow-Up Assay, Ratio (AID 2283948; active means hit-call score of the fitted dose curve at least 0.9, where 1 is the maximum; inactive means score below 0.9)
# Procedure, shortened: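 Read-out is the 520/495 nm emission ratio (ex 340 nm), scaled between DMSO-only wells as 0% and T3 wells as 100%. It reflects fluorescein-SRC-2 peptide recruitment to GST-TRα LBD detected via terbium anti-GST antibody.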
# [17] = target: THRB (gene 7068) (UniProt P10828); assay: TOX21_TRB_BLA_Agonist_Followup_ratio: Tox21 Thyroid Hormone Receptor beta Agonism Beta-lactamase (BLA) Follow-Up Assay, Ratio (AID 2283954)
# Procedure, shortened: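 Agonist mode: compounds (11-point, triplicate) incubated 18 h with HEK293T cells carrying GAL4-DBD/human TRβ-LBD and UAS-β-lactamase. Blue/green (460/530 nm) FRET ratio read after 2 h CCF4-AM loading; CellTiter-Glo viability run in the same plates.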
# [18] = target: THRB (gene 7068) (UniProt P10828); assay: TOX21_TRB_COA_Agonist_Followup_ratio: Tox21 Thyroid Hormone Receptor beta Agonism through Coactivator Recruitment Follow-Up Assay, Ratio (AID 2283963; active means hit-call score of the fitted dose curve at least 0.9, where 1 is the maximum; inactive means score below 0.9)
# Procedure, shortened: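 Signal is the 520/495 nm emission ratio (excitation 340 nm), scaled between DMSO-only wells as 0% and T3 wells as 100%. It reflects fluorescein-labeled SRC-2 peptide recruitment to GST-TRβ ligand-binding domain detected via terbium anti-GST antibody.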
# [19] = target: Retinoic acid receptor RXR-alpha (Homo sapiens) (UniProt P19793); assay: TOX21_TR_RXR_BLA_Agonist_Followup_ratio: Tox21 Thyroid Hormone Receptor beta Retinoid X Receptor alpha (RXRa) Agonism Beta-lactamase (BLA) Follow-Up Assay, Ratio (AID 2283968)
# Procedure, shortened: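 Cells were first allowed to attach for 5 h, after which compounds in DMSO were pinned at 11 concentrations and incubated 16 h at 37C. LiveBLAzer CCF4-AM substrate was then added for 2 h at room temperature before reading 460 and 530 nm fluorescence.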
# [20] = CEETOX_H295R_TESTO_noMTC: CeeTox H295R High-throughput Steroidogenesis Assay for Testosterone (TESTO), maximum tolerated concentration (MTC) filtered results only (AID 2283924; active means hit-call score of the fitted dose curve at least 0.9, where 1 is the maximum; inactive means score below 0.9); conditions: actives raise or lower the signal
# Procedure, shortened: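 Medium testosterone, measured by HPLC-MS/MS after liquid-liquid extraction, was fitted in both directions relative to DMSO without MTC filtering. Adrenal H295R cells received 48 h chemical exposure (0.1% DMSO final) after 48 h forskolin (10 uM) prestimulation; viability by MTT.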
compound,measurement,setting,value
O=C(O)Cc1cc(I)c(Oc2ccc(O)c(I)c2)c(I)c1,AC50,[1],21.5 µM (active)
same,outcome,[2],inactive
same,outcome,[3],inactive
same,outcome,[4],inactive
same,outcome,[5],inactive
C[C@]12CC[C@@H]3c4ccc(O)cc4CC[C@H]3[C@@H]1CCC2=O,AC50,[1],1.42 µM (active)
same,outcome,[2],inactive
same,outcome,[6],inactive
same,outcome,[3],inactive
same,outcome,[4],inactive
CC1(C)NC(=O)N(c2ccc([N+](=O)[O-])c(C(F)(F)F)c2)C1=O,outcome,[7],inactive
same,outcome,[8],inactive
Cc1ccc2oc(CN(Cc3ccccc3)C(=O)Nc3c(F)cc(F)cc3F)c(-c3ccc(Cl)cc3)c2c1,AC50,[1],1.95 µM (active)
same,outcome,[2],inactive
same,outcome,[6],inactive
same,AC50,[9],1.09 µM (active)
same,outcome,[4],inactive
COc1cc(C(=O)NC2CCN(C)CC2)ccc1Nc1ncc2c(n1)N(C1CCCC1)CC(F)(F)C(=O)N2C,AC50,[10],16.4 µM (active)
same,outcome,[11],inactive
same,AC50,[12],3.69 µM (active)
same,AC50,[13],46.7 µM (active)
same,outcome,[14],inactive
same,outcome,[15],inactive
O=C1O[C@H]([C@@H](O)CO)C(O)=C1O,outcome,[16],inactive
same,outcome,[17],inactive
same,outcome,[18],inactive
same,outcome,[19],inactive
O=C(O)c1ccccc1C(=O)OCc1ccccc1,outcome,[20],inactive

# From PubChem BioAssay (EPA / NIEHS)
